Target: T1, Proteasome subunit beta (Trypanosoma cruzi) (UniProt O96673)
T1 sequence (whole entry): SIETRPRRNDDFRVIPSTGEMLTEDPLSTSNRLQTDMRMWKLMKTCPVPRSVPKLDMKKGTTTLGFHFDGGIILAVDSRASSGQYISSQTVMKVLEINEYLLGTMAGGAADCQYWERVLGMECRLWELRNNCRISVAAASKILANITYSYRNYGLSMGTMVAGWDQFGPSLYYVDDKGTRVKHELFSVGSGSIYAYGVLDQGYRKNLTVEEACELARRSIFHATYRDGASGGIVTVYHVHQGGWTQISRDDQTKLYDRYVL
Assay: Trypanosoma cruzi proteasome chymotrypsin-like activity (TcProtChymo) assay.
Type: functional
Parameters: scale not given: in the data most compounds retested in dose-response had high values
Conditions: 9.37 µM

Structure (SMILES)	Percent Effect
CCn1cc(Br)c(C(=O)NCc2cccnc2)n1	19.3%
CCNC(=O)N1CCCCC1CCO (stereo not given)	-0.69%
Cc1ccc(CN2Cc3c(C(=O)N(C)C)nn(C)c3C2)s1	7.79%
COc1ccc(-n2ccc(C(=O)N3CCC(C(N)=O)C3)n2)cc1 (stereo not given)	-1.44%
CC(C)(C)C(=O)NCCC(=O)NC(C)(C)c1ccc2c(c1)OCCO2	4.44%
Cn1ncc2c(NCCOc3ccc(F)cc3)nc(C3CCCC3)nc21	-0.355%
O=C(CCc1ccsc1)NCC1CCN(c2ccccc2)C1 (stereo not given)	18.4%
CC(NC(=O)COc1nc(C(C)(C)C)no1)c1ccco1 (stereo not given)	3.45%
CCOCCN1CCN(Cc2nnc(C3CC3)o2)CC1CC (stereo not given)	1.95%
Cc1nccc(CNC(=O)NCCOc2ccc(F)c(F)c2)n1	14.8%
COC[C@]12COC[C@H]1CN(Cc1cc(OC)cc(OC)c1)C2	11.2%
CN(C)CC(=O)N1CCC2(CC1)CN(c1ccsc1)C(=O)CO2	3.96%
COc1ccc(-c2nnc(SC(C)C(=O)NC3CC3)[nH]2)c(OC)c1 (stereo not given)	13.3%
Cc1cc(NC(=O)CCN2CCCC2Cn2cncn2)no1 (stereo not given)	14.9%
CCN(CC)c1ccc(C(=O)NCc2cccnc2-n2cncn2)cn1	8.84%
O=C(c1ccco1)N1CCOCC2(C1)CN(c1ccccc1)C(=O)CO2 (stereo not given)	-1.54%
O=C(Cc1ccc2c(c1)CCO2)N1CCCCC1Cn1cccn1 (stereo not given)	7.19%
CCCc1cc(=O)[nH]c2nnc(SCC(=O)NCc3ccc(C)cc3)n12	20.2%
CCc1cnc(CN(C(C)=O)C2CCN(CCc3cnn(C)c3)C2)o1 (stereo not given)	9.56%
Cc1nc(C)n(CC2CCCN(CCc3ccncc3)C2)n1 (stereo not given)	15.6%

Structure (SMILES)	Percent Effect
CCS(=O)(=O)N(C)C(=O)c1cc(C)n(-c2cccc(OC)c2)c1C	4.34%
CCN(Cc1cccc(Cl)c1)Cc1nc2c(cnn2C)c(=O)[nH]1	15.4%
Cc1cc(-c2cnn(CCNC(=O)C3CCCO3)c2C2CC2)on1 (stereo not given)	3.59%
COc1ccc(NC(=O)N2CCCC2c2ccco2)cc1OC (stereo not given)	9.57%
Cn1cnc2c1C(COCC1CCOCC1)CN(C1CCOCC1)C2 (stereo not given)	6.96%
CCC(C)NC(=O)Cc1c(C)nc2c(c1C)c(=O)[nH]n2C (stereo not given)	7.32%
CN(C)C(=O)CN1C[C@@H]2CC[C@H](C1)N(Cc1cccc(Cl)c1Cl)C2	22.5%
Cn1ccc(CN2CCC(COC3CCCC3)CC2)cc1=O	11.2%
Cn1cc(CCNC(=O)CCc2ccc3c(c2)OCO3)cn1	13.3%
Cc1cc(C(=O)N2CC[C@H](OCC3CC3)[C@@H]2Cc2cccnc2)no1	4.79%
O=C(c1ccc(=O)[nH]n1)N1CC(c2nc(Cc3ccccc3)no2)C1	14.4%
Cc1cnn(CC2CCCCN2C(=O)c2ccc3nnc(C)n3c2)c1 (stereo not given)	15.9%
CN(Cc1ccco1)C(=O)[C@H]1CSCN1C(=O)OC(C)(C)C	8.21%
c1csc(-c2nc(CNC3CCc4ncnn4C3)co2)c1 (stereo not given)	4.22%
Cn1cc(CCNC(=O)NCc2nnc3n2CCC3)cn1	-0.573%
Cc1nn(C)c(N(C)C)c1CNCc1cccnc1-n1cncn1	12.9%
Cn1ncc2c(=O)[nH]c(CN3CCCC3Cc3ccccc3)nc21 (stereo not given)	2.28%
COc1ccccc1CC1CCCN(CC(N)=O)C1 (stereo not given)	-0.889%
Cc1noc(C(C)C)c1C(=O)NCc1cc(F)cc(F)c1	11.5%
Cc1nc(CN(Cc2ccccc2)C2CCS(=O)(=O)C2)oc1C (stereo not given)	10.4%
